Assay results taken from the supplement of paper PMC7411054.
Where a name gives a salt, the structure may show the parent alone.

Assays:
Conditions in all cases: treatment time: 24 h
[1] = system: A549-ACTB-RAB5A; assay: lowest phenotypically active concentration; higher = less potent
How it was run: (§1)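 Live-cell features were measured per well and normalised to solvent control wells after fifteen gene-edited A549, HepG2 and WPMY1 reporter lines had been treated for 24 h at 0.3, 1, 3 or 9 µM in four wells each. A condition was deviating when ≥3 of 4 wells sat beyond the 95th percentile of control Euclidean distances. It was reproducible when the median replicate Pearson correlation exceeded the 95th percentile of non-replicates. Phenotypic activity demanded both.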

[2] = system: A549-CANX-COX4; assay: as above
How it was run: as §1

[3] = system: A549-GM130-SQSTM1; assay: as above
How it was run: as §1

[4] = system: A549-TP53BP1-CLTA; assay: as above
How it was run: as §1

[5] = system: A549-TUBA1B-RELA; assay: as above
How it was run: as §1

[6] = system: A549-ACTB-RAB5A; assay: phenotypically active (imaging signature differs from DMSO and reproducible) at any of 0.3-9 uM (binary (1 = active, 0 = inactive)); higher = active
How it was run: as §1

[7] = system: A549-CANX-COX4; assay: as above
How it was run: as §1

[8] = system: A549-GM130-SQSTM1; assay: as above
How it was run: as §1

[9] = system: A549-TP53BP1-CLTA; assay: as above
How it was run: as §1

[10] = system: A549-TUBA1B-RELA; assay: as above
How it was run: as §1

[11] = system: HepG2-ACTB-RAB5A; assay: as above
How it was run: as §1

[12] = system: HepG2-CANX-COX4; assay: as above
How it was run: as §1

[13] = system: HepG2-GM130-SQSTM1; assay: as above
How it was run: as §1

[14] = system: HepG2-TP53BP1-CLTA; assay: as above
How it was run: as §1

[15] = system: HepG2-TUBA1B-RELA; assay: as above
How it was run: as §1

[16] = system: WPMY1-ACTB-RAB5A; assay: as above
How it was run: as §1

[17] = system: WPMY1-CANX-COX4; assay: as above
How it was run: as §1

[18] = system: WPMY1-GM130-SQSTM1; assay: as above
How it was run: as §1

[19] = system: WPMY1-TP53BP1-CLTA; assay: as above
How it was run: as §1

[20] = system: WPMY1-TUBA1B-RELA; assay: as above
How it was run: as §1

Row | Structure (SMILES) | lowest phenotypically active concentration [1] | lowest phenotypically active concentration [2] | lowest phenotypically active concentration [3] | lowest phenotypically active concentration [4] | lowest phenotypically active concentration [5] | phenotypically active [6] | phenotypically active [7] | phenotypically active [8] | phenotypically active [9] | phenotypically active [10] | phenotypically active [11] | phenotypically active [12] | phenotypically active [13] | phenotypically active [14] | phenotypically active [15] | phenotypically active [16] | phenotypically active [17] | phenotypically active [18] | phenotypically active [19] | phenotypically active [20]
1 | CC(C)NCCCn1c(Sc2cc3c(cc2I)OCO3)nc2c(N)ncnc21 | ≤ 0.3 µM | ≤ 0.3 µM | ≤ 0.3 µM | ≤ 0.3 µM | ≤ 0.3 µM | 1 (active) | 1 (active) | 1 (active) | 1 (active) | 1 (active) | 1 (active) | 1 (active) | 1 (active) | 1 (active) | 1 (active) | 1 (active) | 1 (active) | 1 (active) | 1 (active) | 1 (active)
2 | Nc1nc(Cl)nc2c1ncn2[C@@H]1O[C@H](CO)[C@@H](O)[C@@H]1F [clofarabine] | 1 µM | ≤ 0.3 µM | 1 µM | 1 µM | 1 µM | 1 (active) | 1 (active) | 1 (active) | 1 (active) | 1 (active) | 1 (active) | 1 (active) | 1 (active) | 1 (active) | 1 (active) | 1 (active) | 1 (active) | 1 (active) | 1 (active) | 1 (active)
3 | Nc1nc(Cl)nc2c1ncn2[C@H]1C[C@H](O)[C@@H](CO)O1 [cladribine] | 3 µM | 1 µM | 1 µM | 3 µM | 1 µM | 1 (active) | 1 (active) | 1 (active) | 1 (active) | 1 (active) | 1 (active) | 1 (active) | 1 (active) | 1 (active) | 1 (active) | 1 (active) | 1 (active) | 1 (active) | 1 (active) | 1 (active)
4 | C=CC(=O)Nc1cccc(Nc2nc(Nc3ccc(OCCOC)cc3)ncc2F)c1 | 3 µM | 3 µM | 9 µM | 3 µM | 9 µM | 1 (active) | 1 (active) | 1 (active) | 1 (active) | 1 (active) | 1 (active) | 1 (active) | 1 (active) | 1 (active) | 1 (active) | 1 (active) | 1 (active) | 1 (active) | 1 (active) | 1 (active)
5 | COCC(=O)O[C@]1(CCN(C)CCCc2nc3ccccc3[nH]2)CCc2cc(F)ccc2[C@@H]1C(C)C [mibefradil] | 3 µM | 9 µM | 3 µM | 9 µM | 3 µM | 1 (active) | 1 (active) | 1 (active) | 1 (active) | 1 (active) | 1 (active) | 1 (active) | 1 (active) | 1 (active) | 1 (active) | 1 (active) | 1 (active) | 1 (active) | 1 (active) | 1 (active)
6 | CN1CC[C@H](c2c(O)cc(O)c3c(=O)cc(-c4ccccc4Cl)oc23)[C@H](O)C1 [Flavopiridol hydrochloride] | ≤ 0.3 µM | ≤ 0.3 µM | ≤ 0.3 µM | ≤ 0.3 µM | ≤ 0.3 µM | 1 (active) | 1 (active) | 1 (active) | 1 (active) | 1 (active) | 1 (active) | 1 (active) | 1 (active) | 1 (active) | 1 (active) | 1 (active) | 1 (active) | 1 (active) | 1 (active) | 1 (active)
7 | O=C1NC(=O)[C@@H](c2cn3c4c(cccc24)CCC3)[C@@H]1c1c[nH]c2ccccc12 [tivantinib] | 1 µM | 1 µM | 1 µM | 1 µM | 3 µM | 1 (active) | 1 (active) | 1 (active) | 1 (active) | 1 (active) | 1 (active) | 1 (active) | 1 (active) | 1 (active) | 1 (active) | 1 (active) | 1 (active) | 1 (active) | 1 (active) | 1 (active)
8 | Cc1ccc(NC(=O)c2ccc(CN3CCN(C)CC3)cc2)cc1Nc1nc(-c2cccnc2)cs1 [masitinib] | 3 µM | 9 µM | 3 µM | 9 µM | 3 µM | 1 (active) | 1 (active) | 1 (active) | 1 (active) | 1 (active) | 1 (active) | 1 (active) | 1 (active) | 1 (active) | 1 (active) | 1 (active) | 1 (active) | 1 (active) | 1 (active) | 1 (active)
9 | CCC1(O)CC2CN(CCc3c([nH]c4ccccc34)C(C(=O)OC)(c3cc4c(cc3OC)N(C)C3C(O)(C(=O)OC)C(OC(C)=O)C5(CC)C=CCN6CCC43C65)C2)C1 (stereo not given) [Vinblastine sulfate] | ≤ 0.3 µM | ≤ 0.3 µM | ≤ 0.3 µM | ≤ 0.3 µM | ≤ 0.3 µM | 1 (active) | 1 (active) | 1 (active) | 1 (active) | 1 (active) | 1 (active) | 1 (active) | 1 (active) | 1 (active) | 1 (active) | 1 (active) | 1 (active) | 1 (active) | 1 (active) | 1 (active)
10 | COc1c(Nc2cc(C)[nH]n2)nc(Sc2ccc(S(=O)(=O)Cc3cccc([N+](=O)[O-])c3F)cc2F)nc1N1CCOCC1 [Centrinone] | 3 µM | 3 µM | 1 µM | 3 µM | 3 µM | 1 (active) | 1 (active) | 1 (active) | 1 (active) | 1 (active) | 1 (active) | 1 (active) | 1 (active) | 1 (active) | 1 (active) | 1 (active) | 1 (active) | 1 (active) | 1 (active) | 1 (active)
11 | Cc1ccc2nc(NCCN)c3ncc(C)n3c2c1 | 3 µM | 9 µM | 3 µM | 3 µM | 3 µM | 1 (active) | 1 (active) | 1 (active) | 1 (active) | 1 (active) | 1 (active) | 1 (active) | 1 (active) | 1 (active) | 1 (active) | 1 (active) | 1 (active) | 1 (active) | 1 (active) | 1 (active)
12 | COc1ccc(N(C)c2nc(C)nc3ccccc23)cc1 [MPC 6827 hydrochloride] | ≤ 0.3 µM | ≤ 0.3 µM | ≤ 0.3 µM | 1 µM | ≤ 0.3 µM | 1 (active) | 1 (active) | 1 (active) | 1 (active) | 1 (active) | 1 (active) | 1 (active) | 1 (active) | 1 (active) | 1 (active) | 1 (active) | 1 (active) | 1 (active) | 1 (active) | 1 (active)
13 | Cc1cn(CCN2CCN(c3ccccc3-c3cc(C#N)cc(C(=O)NCCCN4CCCC4)c3)CC2)c2ccccc12 | 1 µM | 3 µM | 1 µM | 3 µM | 1 µM | 1 (active) | 1 (active) | 1 (active) | 1 (active) | 1 (active) | 1 (active) | 1 (active) | 1 (active) | 1 (active) | 1 (active) | 1 (active) | 1 (active) | 1 (active) | 1 (active) | 1 (active)
14 | O=C1Cc2c([nH]c3ccc(Br)cc23)-c2ccccc2N1 [Kenpaullone] | 3 µM | 3 µM | 3 µM | 3 µM | 3 µM | 1 (active) | 1 (active) | 1 (active) | 1 (active) | 1 (active) | 1 (active) | 1 (active) | 1 (active) | 1 (active) | 1 (active) | 1 (active) | 1 (active) | 1 (active) | 1 (active) | 1 (active)
15 | CON(C)C(=O)N1N=C(c2cc(F)ccc2F)S[C@@]1(CCCN)c1ccccc1 [ARRY 520 trifluoroacetate] | ≤ 0.3 µM | ≤ 0.3 µM | ≤ 0.3 µM | ≤ 0.3 µM | ≤ 0.3 µM | 1 (active) | 1 (active) | 1 (active) | 1 (active) | 1 (active) | 1 (active) | 1 (active) | 1 (active) | 1 (active) | 1 (active) | 1 (active) | 1 (active) | 1 (active) | 1 (active) | 1 (active)
16 | CC(=C/[C@@H](C)C(=O)c1ccc(N(C)C)cc1)/C=C/C(=O)NO [Trichostatin A] | ≤ 0.3 µM | ≤ 0.3 µM | ≤ 0.3 µM | ≤ 0.3 µM | ≤ 0.3 µM | 1 (active) | 1 (active) | 1 (active) | 1 (active) | 1 (active) | 1 (active) | 1 (active) | 1 (active) | 1 (active) | 1 (active) | 1 (active) | 1 (active) | 1 (active) | 1 (active) | 1 (active)
